Screens: PubChem BioAssay, National Center for Advancing Translational Sciences (NCATS)
MARV entry inh: blocks Marburg virus binding to or entry into cells; Marburg virus pseudotyped entry inhibition, cell reporter; Potency, µM (top dose mostly 37.8 µM), without a hit: at the highest dose activity change, negative = inhibition, usual class: inhibitors; 300,000 tested, 1.8% active; AID 540276; calls by dose curve; tested in HEK293 cells; also: potency is read from the fitted curve at half-maximal effect
HCMV inh: blocks human cytomegalovirus replication; HFF cells, HCMV-luciferase reporter, 72 h; hits give low values; activity change, negative = inhibition, % at 57.5 µM; AID 1259415; 410,000 tested, 4.5% active; in the data active = activity change below about -60%; inconclusive = no clear call, values can overlap the other calls; inactive = above about -39%
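HFF cells seeded 16 h at 37C, treated with compounds, infected with luciferase-reporter HCMV at MOI 1 PFU/cell; luciferase read at 72 h post infection, normalized to buffer-only and Salinomycin controls.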
HCV inh: blocks hepatitis C virus | Huh7.5.1 HCVcc-Cre infection, luciferase reporter, 44 h | Potency, µM (doses to about 41.8 µM), for the others: at the top dose activity change, negative = inhibition, hits mostly inhibitors | 340,000 tested, 3.4% active | AID 651820; active = well fitted inhibition curve with a large enough effect; inconclusive = small, poorly fitted or top-dose-only effect, or another doubt; inactive = no such curve, though single readings can be large or run the other way; also: potency is read from the fitted curve at half-maximal effect
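Compounds are dispensed onto cells plated 4 h earlier at 1,000 per well, with HCVcc-Cre virus (about 0.5 moi) added next. Following 44 h of culture, luminescent signal is measured for 15 sec after 15 min with substrate at room temperature.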
LASV entry inh: blocks Lassa virus binding to or entry into cells; Lassa virus pseudotype entry inhibition, cell reporter; Potency, µM (series often up to 37.9 µM), for inactives: top-dose activity change, negative = inhibition, actives largely listed as inhibitors; 300,000 tested, 1.2% active; AID 540256; calls by dose curve; tested in HEK293 cells; also: potency is read from the fitted curve at half-maximal effect; nearly all actives have a fitted effect of over 50% in size
FMDV antiviral: antivirals against foot and mouth disease virus | FMDV antiviral cell-based qHTS | Potency, µM (doses to about 57.9 µM), inactives show top-dose activity change, negative = inhibition, most hits filed as inhibitors | 410,000 tested, 1.2% active; calls by dose curve; tested in HEK293T cells; also: read-out not given here; potency is read from the fitted curve at half-maximal effect; nearly all actives have a fitted effect of over 45% in size
* = called active by the depositor; ? = inconclusive; . = no result shown; [ ] = another dose, or the depositor's remark. In the library only some 7.9% were active in any assay of this set; here they are far more common. % is scaled to controls: 0 for no effect and ±100 for the full control effect.

SMILES | MARV entry inh | HCMV inh | HCV inh | LASV entry inh | FMDV antiviral
Cc1nc(-c2cccc(F)c2)sc1CCNC(=O)Cc1ccc(F)cc1 | . | 6 | . | 0%[46.1 µM] | -9%
CC(C)(C)S(=O)(=O)c1nc2ccccc2s1 | 11% | 30 | 20% | -1% | -8%
CNC(=O)NC1CCCC(C2=NC(C)=NCC2)C1 (stereo not drawn) | 5% | . | . | . | .
Cc1ccc(OCC(=O)Nc2ccc(C(=O)OCc3cc(=O)n4c(C)csc4n3)cc2)cc1 | . | -22 | . | 11%[46.1 µM] | -3%
C/C(=N\NC(N)=S)c1ccccc1 | . | -29 | -14% | . | -19%
O=C(CSc1nc2cc3ccccc3cc2[nH]1)Nc1cccc(C(F)(F)F)c1 | 12%[46.1 µM] | -16 | . | ? | 4%
CC(C)(C)c1ccc(OCC(=O)N/N=C/c2ccc(N3CCOCC3)cc2)cc1 | -23% | -17 | 0% | 0.092µM* | 0%
O=C(CSc1n[nH]c(-c2ccccc2Cl)n1)N1CCN(c2ccccc2)CC1 | . | 37 | . | -4%[46.1 µM] | 35µM*
CCN1C(=O)[C@@H]2[C@H]3[C@H](O)[C@H](O)CC(=NOC[C@H]4O[C@H](c5ccccc5)C=C[C@H]4Oc4ccc(OC)cc4)[C@@H]3CC[C@H]2C1=O | -28%[14.2 µM] | . | . | . | .
COc1ccc(NC(=O)C2C3C=CC4(O3)C2C(=O)N(CCN2CCCCC2)C4C(=O)NC2CCCC(C)C2C)cc1 (stereo not drawn) | 5µM* | 14 | -19% | 16%[46.1 µM] | -17%
CCOc1cc(C(=S)N2CCOCC2)ccc1OS(=O)(=O)c1ccc(NC(C)=O)cc1 | -16% | -83* | 7.1µM* | ? | .
Cc1nc(-c2cccc(NC(=O)c3ccc(Cl)c(S(=O)(=O)N4CCCC4)c3)c2)cs1 | . | -27 | . | . | ?
COC1=C(C)C(O)=C(C(=O)/C=C/c2ccccc2)C(=O)C1(C)C | . | -77* | 2% | . | -4%
CC(C)c1nc2cccnc2n1C1CCN(C(=O)Cn2cccn2)CC1 | . | . | . | . | -12%
CN(C(=O)c1cc(COc2ccc(F)c(F)c2)on1)C1CCOC1 (stereo not drawn) | . | -4 | 15% | . | 16%
O=C(NCC(c1ccc2c(c1)OCO2)N1CCOCC1)c1ccc(F)cc1 (stereo not drawn) | . | 13 | . | 14%[46.1 µM] | 11%
C/C(=N/NC(=O)COc1ccc(C(C)(C)C)cc1)c1ccc(N2CCOCC2)cc1 | -4% | 15 | ? | 0.56µM* | -3%
Cc1ccc(OCC(=O)Nc2ccc3nn(-c4ccc(C)cc4)nc3c2)cc1 | ? | 96 | . | ? | 40%
CC(C)CC(NC(=O)OCc1ccccc1)C(=O)NC(Cc1c[nH]c2ccccc12)C(=O)O (stereo not drawn) | . | . | . | . | -24%
C[C@@H](C(=O)NC1CCCC1)N1C(=O)N2CCc3c([nH]c4ccccc34)[C@@]2(C)C1=O | . | 16 | 10µM* | . | -39%
COc1cc(/C=C2/C(=O)NN(c3ccc(C)c(Cl)c3)C2=O)cc([N+](=O)[O-])c1O | . | -30 | 14% | . | -27%
O=C(/C=C/c1ccccc1)Nc1cccc(C(=O)O)c1 | . | 49 | -1% | . | 10µM*
Cc1cccc(-n2c(O)c(C=Nc3ccccc3O)c3ccccc3c2=O)n1 | ? | -64* | ? | 17% | -21%
O=C(Nc1nc(-c2cccs2)cs1)c1ccc(S(=O)(=O)N2CCCCC2)cc1 | -3% | -67* | 18µM* | . | 16µM*
C[C@]12c3[nH]c4ccccc4c3CCN1C(=O)C(CC(=O)NCC13CC4CC(CC(C4)C1)C3)C[C@@H]2C(=O)N1CCCCC1 (stereo partly drawn) | . | -76* | 1% | . | -22%
SMILES | MARV entry inh | HCMV inh | HCV inh | LASV entry inh | FMDV antiviral
COC(=O)[C@H](Cc1ccc(C#Cc2ccccc2)cc1)NC(=O)C[C@H]1CCCN(C(=N)N)C1 | . | . | . | . | -17%
Cc1c(Cl)cccc1NC(=S)NCc1cccs1 | -9% | -80* | ? | -18% | 18%
CC(C)c1c(C(=O)NCC2(N3CCOCC3)CCCC2)cnn1-c1nccc(-c2cccs2)n1 | . | . | . | . | 8%
N#CC1=C(N)N2C(=C(C#N)C1c1cccc(Br)c1)Nc1ccccc12 (stereo not drawn) | 0%[46.1 µM] | -97* | ? | ? | 7.9µM*
Oc1ccc(/C=N/NC(=S)NCc2ccco2)cc1 | 0% | -22 | -8% | ? | -3%
CN(C)c1ccc2nc3ccc(=[N+](C)C)cc-3sc2c1 | . | -104* | ? | . | -2%
Cc1ccc2c(c1)NC(=O)CC(c1ccccc1)=N2 | -27% | ? | 3.2µM* | 24% | 11%
CC(C)(C)NC(=O)/C(=C/c1ccco1)c1ccccc1 | -5% | 29 | -17% | 11% | -21%
CC(C)NC(=S)Nc1ccc2nc3n(c(=O)c2c1)CCCCC3 | ? | -36 | -28% | ? | 10%
Cc1cc(CN(C)C(=O)c2cc(COc3ccc4ncccc4c3)on2)on1 | ? | -80* | 2.8µM* | ? | ?
CCCN(CCC)CCNC(=O)C1CCN(c2nc3ccc(CC)cc3s2)CC1 | ? | -98* | . | ? | -2%
COc1ccc(C(=O)N2CCC3(CC2)CCN(C(c2ccccc2)c2ccccc2)CC3)cc1 | . | . | . | . | -11%
c1csc(-c2nc(NCC3CCCO3)c3ccccc3n2)c1 (stereo not drawn) | 10µM* | -22 | ? | -5%[46.1 µM] | -26%
O=c1c2cc(NC(=S)N3CCC(N4CCCCC4)CC3)ccc2nc2n1CCCCC2 | -25% | 16 | 1% | 4% | -16%
COc1ccc2nc(C)cc(N3CCOCC3)c2c1 | 4% | -7 | 20% | 9% | -18%
COc1ccc(-n2cnc3sc(-c4ccccc4)cc3c2=O)cc1 | ? | -87* | ? | ? | .
CC(C)=CCCC(C)CN1CCC(N2CCC(C(=O)N3CCOCC3)CC2)CC1 (stereo not drawn) | . | -9 | 0.89µM* | . | -8%
CCN1/C(=C/c2sc(-c3ccccc3C)c[n+]2C)Sc2ccccc21 | ? | -97* | 3.5µM* | ? | 11µM*
CCOc1ccc(-c2nnc(SCC(=O)NCCC(C)C)nc2-c2ccc(OCC)c(OC)c2)cc1OC | . | -3 | . | ? | 27%
CCCc1cc(=O)oc2cc(OCC(=O)NC(Cc3ccc(Cl)cc3)C(=O)O)ccc12 (stereo not drawn) | . | 16 | 0.5µM* | . | -15%
Cc1c(O)nc(SCC(=O)Nc2cccc(C(F)(F)F)c2)n(-c2ccccc2)c1=O | -14% | -104* | -2% | 11% | -21%
O=C(O)c1cnc(-c2ccccc2)nc1Oc1ccccc1 | 8%[46.1 µM] | -28 | 3.5µM* | 9% | -4%
COc1ccc(C(=O)NCc2nc(-c3ccccc3NC(=O)c3cc(C)oc3C)oc2C)cc1F | . | . | . | . | 3%
CCN(CC)CCN(C(=O)c1ccco1)c1nc2ccc(Cl)cc2s1 | . | 12 | . | 13%[46.1 µM] | 8%
Cc1ccc(NC(=O)CSc2ccc(Br)cc2)cc1S(=O)(=O)N1CCOCC1 | ? | -33 | 32µM* | ? | ?
